Source: PubChem
An excerpt weighted towards active compounds, which were near 11% of everything screened.
USP28 inh: human USP28 deubiquitinase inhibition. Q96RU2. purified USP28, Ub-rhodamine cleavage fluorescence, 30 min. inhibition, % at 25 µM. hit rate 3% among 47,000. AID 1645857
USP30 block: blocks human USP30 ubiquitin-rhodamine cleavage; Q70CQ3; purified USP30, Ub-rhodamine cleavage fluorescence; inhibition, % at 25 µM; hit rate 5.3% among 47,000
USP17 block: inhibitors of human USP17 deubiquitinase; purified USP17, Ub-rhodamine cleavage fluorescence, 3 h; hit rate 6.5% among 47,000; AID 1645855; A8MUK1; inhibition, % at 50 µM
Target sequence (A8MUK1 whole entry, looked up): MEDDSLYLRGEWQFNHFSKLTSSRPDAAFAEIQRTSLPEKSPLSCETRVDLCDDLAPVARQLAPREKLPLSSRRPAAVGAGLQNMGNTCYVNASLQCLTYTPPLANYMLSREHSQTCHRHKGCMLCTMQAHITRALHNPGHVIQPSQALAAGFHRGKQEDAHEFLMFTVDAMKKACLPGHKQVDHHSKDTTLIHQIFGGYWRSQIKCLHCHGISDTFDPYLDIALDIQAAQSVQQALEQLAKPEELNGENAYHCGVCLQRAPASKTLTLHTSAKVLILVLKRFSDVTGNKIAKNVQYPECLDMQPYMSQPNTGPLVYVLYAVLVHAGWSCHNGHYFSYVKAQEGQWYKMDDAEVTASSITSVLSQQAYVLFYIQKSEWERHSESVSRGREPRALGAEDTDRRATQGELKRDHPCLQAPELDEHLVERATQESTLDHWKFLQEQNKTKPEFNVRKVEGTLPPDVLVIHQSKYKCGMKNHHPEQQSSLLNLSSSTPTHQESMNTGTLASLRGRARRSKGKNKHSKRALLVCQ
Starred values were filed as active, the others as inactive; i = inactive; . = no result given. Rule as the data show it: active = inhibition above about 30%; inactive = the rest.

SMILES	USP28 inh	USP30 block	USP17 block
Cc1ccc(-c2nnc3ccc(SCC(=O)N4CCCc5ccccc54)nn23)cc1	18	30*	-4
Cn1cccc1C(=O)N1CCc2c(c(-c3nc(Cc4ccccc4)no3)nn2C)C1	5	-15	9
CC(C)C(NC(=O)c1ccccc1Cl)C(=O)OCC(=O)NCc1ccc2c(c1)OCO2 (configuration not stated)	-3	0	-5
CC(C)c1nc2sc3c(SCCc4ccccc4)ncnc3c2c2c1COC(C)(C)C2	7	24	.
O=C(NCCc1ccc(F)cc1)c1cccc(N2C(=O)CCS2(=O)=O)c1	18	37*	18
Cc1ccc2[nH]c3c(N4CCSCC4)ncnc3c2c1	1	1	-6
CC(CCc1ccccc1)NC(=O)c1cnn2c3c(cnc12)CCCC3 (configuration not stated)	-10	-6	7
COc1ccc(C(C)NC(=O)c2cnc(-c3ccccc3)nc2-c2ccncc2)cc1 (configuration not stated)	-126	i	40*
NCCN1C(=O)C(=O)N2[C@H](CO)[C@@H](O)[C@H](O)[C@H](O)[C@@H]12	-12	-1	-18
CCNc1cc(N2CCCC(CCC(=O)N3CCN(C(C)C)CC3)C2)ncn1 (configuration not stated)	-44	-117	-56
COc1ccccc1-c1cc(C(=O)N2C[C@@H]3C[C@@]4(C)[C@H](CCC[C@@H]24)N3)[nH]n1	-7	-1	-24
CC1CCN(S(=O)(=O)c2c[nH]c(-c3nnc(C(=O)N4CCCC4)o3)c2)CC1	19	47*	28
Cc1nnc(C2CCN(CC(=O)Nc3ccc(C)c(C)c3)CC2)s1	-2	2	-3
COc1ccccc1NS(=O)(=O)c1cccc(C(=O)N2CCCCCC2)c1	13	36*	5
Cc1c(C(=O)NC2CC2)nnn1-c1cccc2c1CCN(C(=O)NC(C)C)C2	0	6	-2
CN(C)C(=O)N1CCC(c2nnc3ccc(C(=O)NC4CCCC4)cn23)C1 (configuration not stated)	-6	-10	-12
CCN1C(SCc2ccc(F)cc2)=NS(=O)(=O)c2ccccc21	62*	14	5
Cc1ccc(Nc2nc(N)nc(CSc3ccc4c(c3)CCC4)n2)cc1	4	8	3
Cc1sc(NC(=O)CN2CCc3ccccc3C2)nc1-c1ccc2c(c1)CCN2C(=O)CC(C)(C)C	-4	-34	-12
Cn1c(=O)c2ccc(C3CCN(C(=O)Cc4ccc(F)cc4)C3)nc2n(C)c1=O (configuration not stated)	7	27	13
O=C(Nc1ccccc1)N1C[C@@H]2CN(Cc3ccccc3)[C@@H]2C1	-11	-6	-3
CNC(=O)[C@@]12CCC3(CCN(S(=O)(=O)c4cccc(Cl)c4)CC3)[C@@H]1CN(C)C2	7	0	0
CCOC(=O)Cc1cc(O)cc(O)c1C(=O)CCCCCC(C)O (configuration not stated)	-1	-26	-17
c1cc(-c2cncnc2)nc(C2CN(Cc3ccnc4ccccc34)CCO2)c1 (configuration not stated)	-2	-38	-1
COc1ccc(C(=O)Nc2cc3c4c(c2)C(C)C(=O)N4CCC3)cc1 (configuration not stated)	52*	0	7
SMILES	USP28 inh	USP30 block	USP17 block
COc1ccc(-c2nc(-c3nnn(Cc4cccc(F)c4)c3C)no2)cc1OC	21	4	7
COc1ccccc1CNc1nnc(-c2nc(C3CC3)no2)c2ccccc12	23	34*	7
O=C(c1cccnc1)N1CCCc2cc(NS(=O)(=O)Cc3ccc(F)cc3)ccc21	0	-23	-17
COc1ccc(NC(=O)Cc2ccccc2F)cc1S(=O)(=O)N1CCCCC1	10	8	.
CC1CS(=O)(=O)N(c2ccc(C(=O)Nc3ccc4c(c3)OCCO4)cc2)C1=O (configuration not stated)	79*	17	56*
COc1ccc(-c2cc3c(=O)n(CC(=O)NCCCN4CCCC4=O)ncn3n2)cc1	5	26	13
CC(C)C(=O)Nc1nc2ccc(CCC(=O)Nc3ccc(F)cc3F)cc2s1	4	33*	12
COc1ccc(NC(=O)C2CC(=O)Nc3cc(-c4ccccc4)nn32)cc1 (configuration not stated)	26	27	56*
CC(CCc1ccccc1)NC(=O)c1ccc(-c2cccs2)cc1 (configuration not stated)	.	.	8
CC(C)N1C[C@]2(CCC1=O)CN(C)C[C@H]2C(=O)N1CCN(c2ccccc2)CC1	-8	-12	-1
COc1ccc(OC)c(-n2nnc(-c3nc(-c4ccccc4C)no3)c2C)c1	.	.	32*
Cc1ccc(N2CCCn3c2nc2c3c(=O)n(CCc3ccccc3)c(=O)n2C)cc1	8	31*	11
Cc1cccc(-n2nnc(-c3nc(-c4ccc(Cl)cc4)no3)c2N)c1	-14	-12	-8
Cc1nn(-c2ccc(F)cc2)c(C)c1S(=O)(=O)N1CCC(C)CC1	12	15	5
CN1CCN(C(CNC(=O)COc2ccc(Cl)cc2)c2ccc(F)cc2)CC1 (configuration not stated)	-5	11	4
